# Test results: PubChem BioAssay
# Activity calls are given as the source filed them.
# Experiments:
# [1] = E. coli DRC41 culture turbidity changes, primary screen, E. coli filamentation inducer project, strain DRC41, OD650, 48 h (AID 1152);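 further: E. coli MC1000 strain DRC41 lacking acrAB efflux pump and sulA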; settings: E. coli DRC41 (acrAB sulA), higher = more signal, called active from +8 up or from −8 down
# [2] = small-molecule binders of probe aLefty1, primary screen, biochemical, small-molecule microarray, 635/667 nm fluorescence (AID 1153); settings: higher = more signal;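 further: score merges spot fluorescence with signal-to-noise ratio from the scanned slide images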
# [3] = PSAC antagonists in infected red cells, primary screen, cell-based, P. falciparum Indochina, OD700, 1 h (AID 1154); settings: P. falciparum Indochina infected RBC osmotic lysis, higher = more signal, called active from +8 up or from −8 down
# [4] = PSAC antagonists in infected red cells, primary screen, cell-based, P. falciparum Indochina, OD700, 2 h (AID 1155);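 further: lysis reports solute entry through the parasite surface anion channel PSAC; channel blockers reduce lysis of infected cells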; settings: P. falciparum Indochina infected erythrocytes, osmotic lysis OD700; higher = more signal, called active from +8 up or from −8 down
# [5] = osmotic lysis modulators in infected erythrocytes, primary screen, PSAC antagonist project, cell-based, P. falciparum Indochina, OD700, 3 h (AID 1156); settings: higher = more signal, called active from +8 up or from −8 down
# [6] = PSAC antagonists in infected red cells, primary screen, cell-based, P. falciparum Indochina, OD700, 18 h (AID 1157); settings: P. falciparum Indochina infected erythrocytes, osmotic lysis OD700, 18 h; higher = more signal, called active from +8 up or from −8 down
# [7] = modulators of S6 phosphorylation in cells, primary screen, cell-based, A549, cytoblot, luminescence, serum-stimulated (AID 1158); settings: A549 phospho-S6 cytoblot, 5 h, higher = more signal;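 further: serum-stimulated A549 lung adenocarcinoma cells; signal is phosphorylated S6 detected by cytoblot immunostaining with HRP secondary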
# [8] = biological target: NADPH oxidase 2 (Homo sapiens) (UniProt P04839); experiment: NOX2-dependent H2O2 signal modulators, primary screen, NOX inhibitor project, cell-based, HEK293-NOX2, PMA-stimulated, Amplex Red fluorescence (AID 1159); settings: 45 min, higher = more signal, called active from +8 up or from −8 down; further: test concentration not given here
# [9] = biological target: NADPH oxidase 4 (Homo sapiens) (UniProt Q9NPH5); experiment: NOX4-dependent H2O2 signal modulators, primary screen, NOX inhibitor project, cell-based, HEK293-NOX4, tetracycline-induced, Amplex Red fluorescence (AID 1160); settings: 45 min, higher = more signal, called active from +8 up or from −8 down
# [10] = biological target: NADPH oxidase 5 (Homo sapiens) (UniProt Q96PH1); experiment: NOX5-dependent H2O2 signal modulators, primary screen, NOX inhibitor project, cell-based, HEK293-NOX5, Amplex Red fluorescence (AID 1161); settings: HEK293-NOX5, ionomycin, 45 min, higher = more signal
# [11] = A549 cell viability effects, profiling panel, calcein-AM fluorescence, 48 h, basal (AID 1162); settings: higher = more signal; further: test concentration not given here
# [12] = adipocyte viability effects, profiling panel, cell-based, 3T3-L1 adipocytes, calcein-AM fluorescence, 48 h, basal (AID 1163); settings: 3T3-L1 adipocytes viability, higher = more signal; further: test concentration not given here
# [13] = HepG2 cell viability effects, profiling panel, calcein-AM fluorescence, 48 h, basal (AID 1164); settings: higher = more signal; further: test concentration not given here
# [14] = MM1S cell viability effects, profiling panel, calcein-AM fluorescence, 48 h, basal (AID 1165); settings: higher = more signal;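 further: viability of MM1S multiple myeloma cells under basal unstimulated conditions; test concentration not given here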
# [15] = basal RPMI8226 viability, no added stimulus, profiling panel, cell-based, calcein-AM fluorescence, 48 h, PK04 Diversity Set (AID 1166); settings: RPMI8226 myeloma viability, higher = more signal;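 further: cells grown under basal conditions without added stimulus; test concentration not given here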
# [16] = basal HepG2 mitochondrial membrane potential changes, profiling panel, cell-based, JC-1 fluorescence, 24 h, 100 nL compound (AID 1167); settings: higher = more signal; further: test concentration not given here
# [17] = basal 3T3-L1 adipocyte mitochondrial potential changes, profiling panel, cell-based, JC-1 fluorescence, 3T3-L1 adipocytes, 24 h, 100 nL compound (AID 1168); settings: JC-1 mitochondrial fluorescence, higher = more signal, called active from +8 up or from −8 down; further: test concentration not given here
# [18] = basal RPMI8226 mitochondrial membrane potential changes, profiling panel, cell-based, JC-1 fluorescence, 24 h, 100 nL compound (AID 1169); settings: RPMI8226 myeloma, JC-1 mitochondrial potential fluorescence, higher = more signal; further: test concentration not given here
# [19] = basal MM1S mitochondrial membrane potential changes, profiling panel, cell-based, JC-1 fluorescence, 24 h, 100 nL compound (AID 1170); settings: higher = more signal; further: test concentration not given here
# [20] = A549 lung cancer cell viability effects, profiling panel, resazurin fluorescence, 24 h, PK04 Diversity Set (AID 1171); settings: higher = more signal, called active from +8 up or from −8 down; further: test concentration not given here
# Sequence of NADPH oxidase 4 (Homo sapiens) (Q9NPH5 whole entry, looked up): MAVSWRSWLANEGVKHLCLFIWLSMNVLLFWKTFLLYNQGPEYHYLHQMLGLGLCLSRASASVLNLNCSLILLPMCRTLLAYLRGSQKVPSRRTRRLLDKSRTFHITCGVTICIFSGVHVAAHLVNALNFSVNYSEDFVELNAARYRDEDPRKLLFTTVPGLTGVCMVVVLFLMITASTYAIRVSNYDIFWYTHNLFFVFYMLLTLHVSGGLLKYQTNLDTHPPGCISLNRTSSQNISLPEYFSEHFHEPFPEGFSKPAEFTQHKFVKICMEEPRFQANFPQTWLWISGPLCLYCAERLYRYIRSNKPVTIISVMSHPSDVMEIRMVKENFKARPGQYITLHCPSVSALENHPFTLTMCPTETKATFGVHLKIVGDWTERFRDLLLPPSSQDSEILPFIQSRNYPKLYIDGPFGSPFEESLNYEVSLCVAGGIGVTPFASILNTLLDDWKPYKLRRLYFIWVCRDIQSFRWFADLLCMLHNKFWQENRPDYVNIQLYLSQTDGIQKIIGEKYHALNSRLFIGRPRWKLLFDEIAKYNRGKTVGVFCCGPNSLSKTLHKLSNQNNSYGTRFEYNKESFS
# Sequence of NADPH oxidase 5 (Homo sapiens) (Q96PH1 whole entry, looked up): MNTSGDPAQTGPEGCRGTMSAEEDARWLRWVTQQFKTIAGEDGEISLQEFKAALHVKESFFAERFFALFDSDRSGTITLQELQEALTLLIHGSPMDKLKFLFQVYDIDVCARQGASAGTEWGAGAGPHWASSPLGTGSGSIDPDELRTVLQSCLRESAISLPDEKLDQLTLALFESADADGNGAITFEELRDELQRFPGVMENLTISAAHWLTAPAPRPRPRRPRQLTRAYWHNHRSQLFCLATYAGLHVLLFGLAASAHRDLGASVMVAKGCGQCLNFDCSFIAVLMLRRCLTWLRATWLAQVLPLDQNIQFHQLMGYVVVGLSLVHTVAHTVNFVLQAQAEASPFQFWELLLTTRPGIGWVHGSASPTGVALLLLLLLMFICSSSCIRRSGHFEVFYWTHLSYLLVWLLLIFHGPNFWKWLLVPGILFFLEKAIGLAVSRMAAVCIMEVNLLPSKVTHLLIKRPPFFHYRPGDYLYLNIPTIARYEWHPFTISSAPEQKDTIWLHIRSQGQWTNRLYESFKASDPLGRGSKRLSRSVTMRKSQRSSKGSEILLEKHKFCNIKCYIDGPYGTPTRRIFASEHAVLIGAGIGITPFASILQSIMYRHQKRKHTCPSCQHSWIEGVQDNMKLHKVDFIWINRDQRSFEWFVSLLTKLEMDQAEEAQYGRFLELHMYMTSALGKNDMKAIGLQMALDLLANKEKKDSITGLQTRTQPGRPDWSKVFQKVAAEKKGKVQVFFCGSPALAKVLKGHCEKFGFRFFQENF
# Sequence of NADPH oxidase 2 (Homo sapiens) (P04839 whole entry, looked up): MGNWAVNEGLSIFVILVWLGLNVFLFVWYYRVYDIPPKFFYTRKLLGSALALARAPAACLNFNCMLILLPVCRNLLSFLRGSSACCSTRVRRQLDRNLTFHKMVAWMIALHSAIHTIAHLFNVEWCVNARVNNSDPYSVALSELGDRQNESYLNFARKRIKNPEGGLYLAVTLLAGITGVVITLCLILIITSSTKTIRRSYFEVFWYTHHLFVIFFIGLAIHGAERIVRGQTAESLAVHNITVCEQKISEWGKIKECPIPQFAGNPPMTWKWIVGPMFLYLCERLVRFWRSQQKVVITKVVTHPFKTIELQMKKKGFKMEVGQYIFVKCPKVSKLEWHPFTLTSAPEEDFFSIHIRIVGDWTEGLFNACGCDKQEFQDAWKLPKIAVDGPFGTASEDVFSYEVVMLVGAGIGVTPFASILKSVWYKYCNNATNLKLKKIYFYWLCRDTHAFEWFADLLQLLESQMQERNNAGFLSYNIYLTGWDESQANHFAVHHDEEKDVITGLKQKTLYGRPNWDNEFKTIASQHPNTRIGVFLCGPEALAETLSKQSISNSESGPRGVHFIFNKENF
Compound,z-score [1],composite z-score [2],z-score [3],z-score [4],z-score [5],z-score [6],z-score [7],z-score [8],z-score [9],z-score [10],z-score [11],z-score [12],z-score [13],z-score [14],z-score [15],z-score [16],z-score [17],z-score [18],z-score [19],z-score [20]
C=CCNC(=O)[C@H]1[C@@H]2C(=O)O[C@@H](c3ccccc3)[C@@H](c3ccccc3)N2[C@@H](c2ccc(O)cc2)[C@]12C(=O)Nc1ccccc12,1.58 (inactive),-0.191,2.59 (inactive),0.301 (inactive),-0.458 (inactive),0.393 (inactive),0.288,0.0548 (inactive),-0.789 (inactive),1.04,1.94,0.816,1.51,-0.0148,-0.836,-0.948,-0.586 (inactive),0.105,0.24,0.552 (inactive)
O=C1O[C@H](c2ccccc2)[C@H](c2ccccc2)N2[C@H]1[C@@H](C(=O)N1CCN(c3ncccn3)CC1)[C@]1(C(=O)Nc3ccc(C#CC4(O)CCCCCC4)cc31)[C@H]2c1ccc(O)cc1,2.51 (inactive),0.0903,0.36 (inactive),0.88 (inactive),1.09 (inactive),0.566 (inactive),1.37,1.24 (inactive),0.663 (inactive),1.22,1.84,0.783,1.58,0.0827,-0.153,-0.553,-0.166 (inactive),-0.259,0.18,1.17 (inactive)
CCCC[C@@H](O)C1=C(C)Cn2c(=O)n(-c3ccccc3)c(=O)n2[C@H]1CO,3.02 (inactive),-0.414,-0.262 (inactive),-0.957 (inactive),-0.0398 (inactive),-2.37 (inactive),0.916,-0.943 (inactive),0.216 (inactive),0.616,1.38,0.345,0.108,0.548,0.617,0.372,0.276 (inactive),-0.347,-0.804,-1.16 (inactive)
COC(=O)[C@@]1(Cc2ccc(F)cc2)[C@H]2c3cc(C(=O)N(C)C)n(Cc4cccc5ccccc45)c3C[C@H]2CN1C(=O)c1ccccc1,-1.92 (inactive),0.0568,8.44 (active),1.29 (inactive),1.07 (inactive),1.28 (inactive),-0.779,0.105 (inactive),-3.8 (inactive),0.592,-0.994,-0.296,0.156,-0.0591,-0.489,-0.0443,-2.25 (inactive),-0.207,-0.774,0.0731 (inactive)
COc1cc2c(cc1OC)CN(C(=O)[C@@H]1[C@H]3C(=O)O[C@H](c4ccccc4)[C@H](c4ccccc4)N3[C@H](c3ccc(O)cc3)[C@@]13C(=O)Nc1ccc(C#CC4=CCCCC4)cc13)CC2,2.03 (inactive),0.298,1.18 (inactive),0.925 (inactive),1.2 (inactive),1.23 (inactive),0.458,1.36 (inactive),1.03 (inactive),-0.337,0.434,0.641,0.618,-0.126,-1.58,-0.948,0.165 (inactive),-0.733,0.328,0.175 (inactive)
O=C1N(Cc2ccccc2)c2ccccc2C[C@@]12N=C(c1ccc(OCCCO)cc1)O[C@H]2c1ccccc1,-1.12 (inactive),0.383,10.8 (active),2.67 (inactive),3.39 (inactive),1.03 (inactive),0.075,1.92 (inactive),0.112 (inactive),-1.67,-1.32,0.84,-1.86,-3.33,-4.24,-0.237,-0.0792 (inactive),-1.29,0.811,-1.63 (inactive)
COc1cc(Cc2cc3c(c(-c4ccccc4)n2)[Si](C(C)C)(C(C)C)OC3)cc(OC)c1OC,0.752 (inactive),0.0299,1.62 (inactive),0.702 (inactive),0.84 (inactive),0.332 (inactive),0.159,1.04 (inactive),0.424 (inactive),0.0407,0.24,0.609,-0.305,-0.537,-0.189,-0.591,0.323 (inactive),0.138,0.382,0.534 (inactive)
C=CCNC(=O)[C@@H]1[C@H]2C(=O)O[C@H](c3ccccc3)[C@H](c3ccccc3)N2[C@H](c2ccc(O)cc2)[C@@]12C(=O)Nc1ccc(C#CC3=CCCCC3)cc12,-0.396 (inactive),1.56,1.71 (inactive),0.959 (inactive),-0.587 (inactive),1.08 (inactive),-0.424,1.51 (inactive),0.391 (inactive),0.578,0.0719,0.266,-3.89,-3.35,-4.57,-1.42,1.38 (inactive),-1.15,-1.2,-1.48 (inactive)
